Bioassay records: PubChem, National Center for Advancing Translational Sciences (NCATS)
TRHR ag = agonists of human TRH receptor; activation, % at 2 µM; AID 493084; 360,000 tested, 0.18% active; TRHR cells, calcium flux fluo-8, FDSS agonist mode; also: 0% is about no effect
Target sequence (P34981 whole entry, looked up): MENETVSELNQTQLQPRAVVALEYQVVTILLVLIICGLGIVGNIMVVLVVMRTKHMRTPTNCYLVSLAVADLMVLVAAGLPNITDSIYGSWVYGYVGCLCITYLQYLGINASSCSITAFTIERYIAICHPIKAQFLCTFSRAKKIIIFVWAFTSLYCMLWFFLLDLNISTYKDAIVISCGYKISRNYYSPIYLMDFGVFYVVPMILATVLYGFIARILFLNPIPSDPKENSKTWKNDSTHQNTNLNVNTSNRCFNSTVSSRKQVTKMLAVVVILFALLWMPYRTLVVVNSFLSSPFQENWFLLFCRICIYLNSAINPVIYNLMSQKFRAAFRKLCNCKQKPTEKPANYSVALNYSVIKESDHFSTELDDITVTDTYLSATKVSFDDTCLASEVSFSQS
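In this calcium-flux screen, cells bearing human TRHR are dye-loaded with fluo-8, baselined for 10 cycles, then exposed to library compounds; positive kinetic calcium responses during the agonist phase mark hits, with TRH as control.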
D1 antagonist = human D1 dopamine receptor antagonism; activity change, negative = inhibition, % at 10 µM; 360,000 tested, 3.2% active; HEK293 TREx D1 cells, calcium flux, dopamine EC80; stronger effect = lower value; P21728; in the data active = activity change below about -30%; also: % is scaled to controls: 0 for no effect and ±100 for the full control effect
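Inducible Hek293 Trex D1 cells (tetracycline, overnight, 30 C). Calcium dye 30–90 min RT. Antagonist mode: EC80 dopamine added after 180 s compound read.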
D1 agonist = activates the human D1 dopamine receptor. AID 504660. 360,000 tested, 1% active. activation, % at 2 µM. P21728. HEK293 T-REx D1 cells, calcium flux, agonist mode; also: 0% is about no effect
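Agonism was scored from calcium flux recorded over 180 s (1 read/s) after pintool compound addition, following a 10-cycle baseline. Cells were inducible force-coupled HEK293 TREx D1, plated overnight at 30 C and loaded with no-wash calcium dye.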
D1 potentiator = potentiators of human D1 dopamine receptor; P21728; HEK293 TREx D1 cells, calcium flux, dopamine EC20 potentiation; potentiation, % at 10 µM; 360,000 tested, 0.036% active; AID 504651; in the data active = potentiation above about 30%; also: 0% is about no effect
TRHR PAM = allosterically enhances the human TRH receptor. P34981. TRHR cells, fluo-8 calcium fluorescence, EC20 TRH enhancement. enhancement, % at 2 µM. 360,000 tested, 0.66% active; in the data active = enhancement above about 30%; also: 0% is about no effect
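TRHR-expressing cells loaded with fluo-8 calcium dye were read kinetically (ex 480/em 530) during compound addition, then stimulated with an EC20 of TRH (10 nM final). Enhancement of the Gq-mediated intracellular calcium response was scored.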
* marks the source's active call; other numbers are inactive results; . = no result given. Rows were chosen to be rich in hits. Some 4.7% of all compounds tested hit in one or more screens of this group. Rule as the data show it, unless noted: active = activation above about 30%; inactive = the rest.

SMILES	TRHR ag	D1 antagonist	D1 agonist	D1 potentiator	TRHR PAM
O=C(O)CCCN1C(=O)/C(=C/c2cn(-c3ccccc3)nc2-c2cccs2)SC1=S	1	-37*	51*	-5	-6
CCC(C)N1C(=O)/C(=C/c2c(NCCCOC(C)C)nc3c(C)cccn3c2=O)SC1=S (stereo not given)	34*	-6	81*	-5	-6
CCn1c(CCNC(=O)c2ccc(OC)cc2)nnc1SCc1ccc(Cl)c(Cl)c1	0	-21	10	-8	-8
CCC(C(=O)OC(C)C)c1ccc2ccccc2c1 (stereo not given)	-1	.	-3	-1	-5
O=C(Nc1ccccc1)Nc1cc(OCC(F)(F)F)cc(OCC(F)(F)F)c1	1	-33*	22	-10	-13
COc1ccccc1/C=N/NC(=O)c1c(-c2ccccc2)noc1C	-2	5	-2	-8	-2
Cc1ccc(NC(=O)c2ccc(-c3cccc(Cl)c3C)o2)cc1	2	-5	12	0	36*
CC(=O)c1ccc(NC(=O)CSC2=Nc3ccccc3N=C(c3ccc(F)cc3)C2)cc1	1	-12	3	-1	2
CCOC(=O)Cn1c(=N)n(CCOc2ccc(OC)cc2)c2ccccc21	2	4	11	-2	-4
CCOCCCNC(=O)C(c1ccccc1)N(Cc1cccs1)C(=O)c1ccc(NC(C)=O)cc1 (stereo not given)	-1	7	-1	0	0
N#Cc1c(N)nc(SCc2ccncc2)c(C#N)c1-c1cccs1	0	-34*	4	-4	-3
Cc1noc(C)c1C(=O)OCC(=O)N(C)C1CCS(=O)(=O)C1 (stereo not given)	0	-80*	4	-2	2
Cc1ccccc1C(=O)N1CCc2ccccc2C1	-1	-6	49*	8	26
COC(=O)CN1C(=S)N(c2ccc(Cl)cc2)C(=O)C1CC(=O)Nc1ccccc1 (stereo not given)	0	-32*	3	-4	23
COc1ccc(-c2nc(N3CCN(S(=O)(=O)c4ccc(F)cc4)CC3)c3ccccc3n2)cc1	-1	-31*	5	3	39*
Cc1ccc(S(=O)(=O)N2CCN(CC(=O)Nc3ccnn3C3CCCC3)CC2)cc1	-1	-37*	2	-11	-7
COc1cccc(CSc2nc(-c3ccccc3OC)nc3c2Cc2c(CO)cnc(C)c2O3)c1	1	4	0	-3	-5
COc1ccc(OC)c(C(C)NC(=O)Cn2c(=O)cc(C)c3c(C)nn(-c4ccc(C)cc4)c32)c1 (stereo not given)	0	6	3	1	8
O=C1CN(S(=O)(=O)c2c(F)cccc2F)CCN1S(=O)(=O)c1ccc2c(c1)OCCO2	0	2	0	4	5
Cc1nc(-c2ccccn2)nc(N2CCOCC2)c1Cl	1	-43*	4	1	-3
Cc1ccc(C(=O)Nc2ccc(N3CCN(C(=O)c4ccco4)CC3)cc2)cc1	-1	-9	2	2	-10
Cc1ccc2c(CC(=O)Nc3ccc(S(=O)(=O)N4CCCCC4)cc3)coc2c1	2	-73*	5	0	1
O=C(Cn1nc(Cc2ccncc2)c2ccccc2c1=O)Nc1cccc(C(F)(F)F)c1	-1	-2	-1	3	2
O=C(Nc1ccc(F)c(Cl)c1)c1ccc2c(=O)n3c(nc2c1)CCCCC3	1	-58*	16	-5	3
O=c1[nH]c2ccccc2nc1/C=C/c1ccc(F)cc1	-2	-9	35*	-5	1
SMILES	TRHR ag	D1 antagonist	D1 agonist	D1 potentiator	TRHR PAM
Cc1ccc2oc(=O)c3cnn(CC(=O)N4CCN(c5ccccc5F)CC4)c3c2c1	0	-5	1	0	5
COC(=O)CSc1nc(NCc2ccccc2)nc(N(C)C)n1	0	-40*	8	-7	11
Oc1c(C(c2ccccc2F)N2CCN(c3ccccc3F)CC2)sc2nc(-c3ccco3)nn12 (stereo not given)	0	.	-4	1	3
COc1ccc(S(=O)(=O)Nc2cccc(-c3ccc(N4CCOCC4)nn3)c2)cc1F	0	-37*	-1	2	1
CCCCN(C)C(=O)C1CCC(CNS(=O)(=O)c2ccc3c(c2)CC(C)N3C(=O)C2CC2)CC1 (stereo not given)	1	-43*	3	1	-3
N#Cc1ccc(CN2C(=O)c3ccccc3Sc3ccc(C(=O)OCc4ccco4)cc32)cc1	0	-17	5	-3	-1
Cc1ccc(CNC(=O)Cn2c(=O)n(-c3ccc(Cl)cc3)c(=O)c3c(C)c(C)sc32)cc1	0	0	1	3	-4
CCOC(=O)Cn1c(=O)n(CC(=O)OCC)c2ccccc21	1	1	1	1	-4
O=C(NC1CCCC1)C(c1ccc(F)cc1)N(C(=O)Cc1cccs1)c1ccc2c(c1)OCCO2 (stereo not given)	0	9	2	-3	30*
O=C(Cc1c[nH]c2ccccc12)N1CCN(S(=O)(=O)c2ccc(Cl)cc2)CC1	0	-36*	4	-3	-9
CCOC(=O)C1CCN(C(=O)Cn2nc(CC)n3c(cc4sccc43)c2=O)CC1	0	-1	1	-4	30*
Cc1ccc(OCc2nc(-c3cccnc3)no2)cc1C	0	-18	1	2	1
NNC(=O)c1sccc1OCc1ccc(F)cc1	0	15	5	-8	-12
COCCNc1c(-c2ccc(O)cc2)nc2ccc(Cl)cn12	-1	-41*	0	-10	0
CCn1c(=N)c(C(=O)NC2CCCCC2)cc2c(=O)n3cc(C)ccc3nc21	1	-31*	2	0	-5
COc1ccc(CC(=O)Oc2ccc(Cl)cc2Br)cc1S(=O)(=O)N1CCOCC1	0	-22	5	6	13
Cc1cc(C)nc(OC(=O)c2c(Cl)cc(Cl)cc2Cl)n1	-1	-11	3	-2	30*
Clc1ccc(CNc2ncccn2)cc1	-1	7	2	-2	-3
Cc1ccc(CN2C3CCCC2CC(NC(=O)c2ccc(F)cc2)C3)cc1 (stereo not given)	1	-45*	8	-12	-1
C=C1CCC[C@]2(C)C[C@H]3OC(=O)C(CN[C@@H](C)c4ccccc4)[C@H]3CC12 (stereo not given in full)	2	29	36*	-2	0
Cc1ccccc1NS(=O)(=O)c1cccc2nonc12	0	2	0	-2	19
O=S(=O)(c1ccc(Cl)cc1)n1ccc2cccnc21	-1	-36*	-2	-4	1
COCc1[nH]nc2c1C(c1c(F)cccc1Cl)C(C#N)=C(N)O2 (stereo not given)	0	-4	5	-4	4
COc1ccc(Cl)cc1NC(=O)CCS(=O)(=O)c1nc(-c2cccs2)cc(C(F)(F)F)n1	1	-35*	5	0	-11
COc1ccc(CCNCc2c(C(=O)O)c(C)n(Cc3cccc(Cl)c3)c2C)c(OC)c1OC	0	-15	2	-1	8
